Bioassay records as filed in PubChem BioAssay.
FBA Mtb inh: Mtb FBA enzyme inhibitors, primary screen, biochemical, fluorescence, strain H37Rv; Fructose-bisphosphate aldolase (Mycobacterium tuberculosis (strain ATCC 25618 / H37Rv)), …; purified M. tuberculosis FBA, fluorescence read-out; inhibition, % at 1 µM; 2.3% of 360,000 active; in the data active = inhibition above about 27%;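 also: 0% = vehicle and 100% = reference inhibitor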
Target sequence (P9WQA3 whole entry, looked up): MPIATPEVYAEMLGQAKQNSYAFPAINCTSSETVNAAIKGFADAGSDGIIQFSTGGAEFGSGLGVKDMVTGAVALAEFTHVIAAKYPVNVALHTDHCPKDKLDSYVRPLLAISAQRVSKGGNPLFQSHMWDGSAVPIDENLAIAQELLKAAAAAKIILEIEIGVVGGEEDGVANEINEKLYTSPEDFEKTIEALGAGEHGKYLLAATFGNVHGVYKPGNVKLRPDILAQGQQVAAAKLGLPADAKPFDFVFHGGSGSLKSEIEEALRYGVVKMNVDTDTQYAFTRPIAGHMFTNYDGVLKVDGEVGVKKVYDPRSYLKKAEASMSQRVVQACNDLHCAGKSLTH
GDH-TPI counter: GDH-TPI coupling enzyme inhibitors, primary screen, artefact control for M. tuberculosis FBA inhibitor project, biochemical, absorbance, full deck; AID 588335, 2011; 1.2% of 360,000 active; inhibition, % at 4.8 µM; GDH-TPI coupled enzyme counterscreen, NADH absorbance; in the data active = inhibition above about 30%;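 also: 0% = DMSO wells and 100% = wells lacking the enzyme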
Mtb hypoxia inh: PubChem AID 1159583; M. tuberculosis hypoxia-regulated fluorescent reporter, fluorescence; fluorescence inhibition, % (concentration not given with the values); 0.1% of 300,000 active; in the data active = fluorescence inhibition mostly above about 23%, no sharp cut-off; inactive = mostly below about 17%
FadD28 binding: inhibitors of FadD28 bisubstrate probe binding, primary screen, biochemical, fluorescence polarization, single point | Mycobacterium tuberculosis FadD28 fatty-acid-AMP ligase | inhibition, % at 12.5 µM | 0.22% of 360,000 active | AID 588549, 2011; in the data active = inhibition above about 8.5%, passing the limit was not always enough
BioA inh: M. tuberculosis BioA enzyme inhibitors, primary screen, biochemical, plate reader, single point, HTS | 7,8-diaminopelargonic acid synthase BioA (Mycobacterium tuberculosis) | purified M. tuberculosis BioA enzyme | inhibition, % at 9.99 µM | 0.096% of 360,000 active | AID 602481, 2012; in the data active = inhibition above about 40%
Active calls of the source: *; x = not tested or not shown; + = active, no number; ! = not active in a repeat. Compounds with a hit are over-represented: about 2.9% of the library has one in this group of screens.

SMILES	FBA Mtb inh	GDH-TPI counter	Mtb hypoxia inh	FadD28 binding	BioA inh
C=CCN1C(=O)C(=c2sc3nc(=O)c(Cc4ccccc4Cl)nn3c2=O)c2ccccc21	x	x	3	x	x
CN(C)CCCN1C(=O)C(=O)/C(=C(/O)c2ccncc2)C1c1cccc(Br)c1 (stereo not given)	-1	31*	10	2	-1
C[C@H](CO)N1C[C@H](C)[C@H](CN(C)C(=O)Nc2ccccc2)Oc2ccc(NS(=O)(=O)c3ccccc3)cc2C1=O	x	x	x	x	1
Cc1ccc(OCC(=O)Oc2cccc(C)c2)cc1	1	-3	6	-2	-1
CCc1cc(C(=O)N/N=C/c2c(C)[nH]c3ccccc23)cs1	4	32*	x	1	x
COCCNC(=O)C[C@H]1C[C@H]2c3cc(NC(=O)CN(C)C)ccc3O[C@H]2[C@H](CO)O1	x	x	x	x	-1
CN(Cc1ccccc1)C1=CC(=[N+]2CCCC2)CC(C)(C)C1	-2	52*	5	-1	2
O=C(Nc1ccccc1[N+](=O)[O-])C1=C(O)CCn2c1nc1ccccc12	1	39*	11	-1	-1
O=C(Nc1ccc(F)cc1)N1C[C@@H]2[C@H](c3ccccc31)[C@H](CO)N2C(=O)c1ccccn1	x	x	x	x	-2
Cc1nc(C)c(C(=O)Nc2cccc(F)c2)s1	5	8	9	-1	47*
C[C@@H]1CN([C@@H](C)CO)C(=O)Cc2cc(NS(=O)(=O)c3cccs3)ccc2O[C@H]1CN(C)C	x	x	x	x	-4
CC(=O)Nn1cnc2c(c1=O)C1(CCCCC1)Cc1ccccc1-2	3	-5	x	-3	x
Cn1c2ccccc2c2nnc(SCC(=O)Nc3cccc(O)c3)nc21	1	35*	1	1	7
COC(=O)C1(CCSC)NC(c2ccc(O)cc2)C2C(=O)N(c3ccc(F)cc3)C(=O)C21 (stereo not given)	114*	8	-5	-3	-1
Cc1c(NC(=S)NC(=O)c2ccc(-c3ccc(Cl)cc3)o2)cccc1C(=O)O	1	32*	6	-1	x
O=C1CS/C(=N/N=C/c2ccco2)N1Cc1ccc(F)cc1	-1	38*	x	-3	1
Cc1ccc(/C=N/NC(=O)c2nnn(-c3nonc3N)c2CSc2ccccc2)o1	1	40*	x	-1	0
CC(=NO)c1ncc(C(F)(F)F)cc1Cl	x	x	11	x	x
Cc1nc2c(=O)n(C)c(=O)[nH]c2n1Cc1ccccc1	16	8	8	1	0
O=C(O)c1cccc(Cn2c(Cl)c(C=NNC(=O)c3ccccc3O)sc2=O)c1	x	x	16	x	x
Cc1ccccc1S(=O)(=O)N1C[C@H](O)COC[C@@H]2O[C@@H](CC(=O)O)CC[C@H]21	x	x	x	x	-1
Cc1ccc(C2CC(=O)NC(SCC(=O)Nc3nccs3)=C2C#N)cc1 (stereo not given)	-8	0	x	12*	-1
NC(=S)N/N=C1\CC(c2ccc3c(c2)OCCO3)Oc2ccc(F)cc21 (stereo not given)	-2	40*	x	-1	x
COc1cc(C=NNC(=O)c2ccccc2Cl)ccc1Oc1ccc([N+](=O)[O-])cn1	x	x	11	x	x
CNC[C@H]1Oc2c(NC(=O)NC(C)C)cccc2C(=O)N([C@H](C)CO)C[C@H]1C	x	x	x	x	0
SMILES	FBA Mtb inh	GDH-TPI counter	Mtb hypoxia inh	FadD28 binding	BioA inh
COC(=O)C1=C(c2ccc(OC(F)(F)F)cc2)CC2CCC1N2C(=O)NCCOc1ccccc1 (stereo not given)	x	x	-11	x	x
CSc1c(C#N)c(N)nc2sc(C(=O)c3ccccc3)c(N)c12	-2	46*	x	-2	-2
COC(=O)c1[nH]c2cc(OC)c(OC)cc2c1NC(=O)c1cccc(OC)c1	-2	32*	x	2	-1
CCc1nc(N2CCN(C(=O)c3ccccc3)CC2)c(C#N)c2c1COC(C)(C)C2	23	12	x	-1	0
Cc1noc(C)c1NC(=O)Nc1cccc2c1O[C@H](CN(C)Cc1ccc(Cl)c(Cl)c1)[C@H](C)CN([C@H](C)CO)C2=O	x	x	x	x	-1
COc1ccc(C2CC(c3ccccc3)=NN2C(=S)Nc2ccccc2)cc1 (stereo not given)	-1	34*	-3	0	-1
C[C@@H]1CN([C@@H](C)CO)C(=O)c2cc(NS(=O)(=O)c3ccccc3)ccc2O[C@@H](C)CCCCO[C@@H]1CN(C)C(=O)Cc1ccccc1	x	x	x	x	-1
COC(=O)Cn1c(=NC(=O)c2ccc(S(=O)(=O)N3CCOCC3)cc2)sc2cc(S(N)(=O)=O)ccc21	2	32*	10	-7	0
CC(=NNC(=S)Nc1cccc(C)c1)c1cccc(N)c1	x	x	3	x	x
COCCn1c(-c2cccs2)nc2nc3ccccc3nc21	+	19	0	-3	0
C[C@H]1CN([C@@H](C)CO)S(=O)(=O)c2ccc(-c3ccc(F)cc3)cc2O[C@H]1CN(C)S(C)(=O)=O	x	x	x	x	2
COC(=O)C[C@H]1CC[C@@H]2[C@@H](COc3ccc(NC(=O)C4CC4)cc3C(=O)N2C)O1	x	x	x	x	-1
Cc1ccnc(N2C(=O)c3cccc4c([N+](=O)[O-])ccc(c34)C2=O)c1	5	33*	3	-4	-2
Nc1ccc2nc(-c3ccccc3)[nH]c2c1	+	21	6	-2	-1
Cc1ccsc1/C=C1/SC(N2CCOCC2)=NC1=O	x	x	48*	x	x
Nc1nn(-c2ccccc2)nc1C(=O)OCc1ccccc1F	135*	4	0	-2	x
COc1ccccc1-c1nc(C#N)c(NCCCn2ccnc2)o1	+	6	12	-1	x
Cc1ccc(S(=O)(=O)Nc2ccc3c(c2)C(=O)N([C@@H](C)CO)C[C@@H](C)[C@@H](CN(C)Cc2ccc(Cl)c(Cl)c2)O3)cc1	x	x	x	x	-1
Brc1ccc(N=CC=CC=CNc2ccc(Br)cc2)cc1	x	x	9	x	x
O=C(NC[C@@H]1N[C@@H](CO)[C@H]1c1ccc(-c2ccccc2F)cc1)c1ccccc1	x	x	x	x	-3
CCOC(=O)COc1ccc2c3c(c(=O)oc2c1C)CCC3	17	7	7	-5	7
C[C@H]1CN([C@@H](C)CO)C(=O)c2cc(NC(=O)Nc3ccc(C(F)(F)F)cc3)ccc2O[C@@H]1CN(C)C(=O)Nc1cccc2ccccc12	x	x	x	x	-3
CC1Oc2ccccc2N(CC(=O)NCCCN2CCOCC2)C1=O (stereo not given)	0	0	3	1	0
Nc1nc(SCC(=O)N2N=C3/C(=C/c4ccco4)CCCC3C2c2ccco2)n[nH]1 (stereo not given)	4	35*	x	-4	0
Cc1n[nH]c(=S)n1N=Cc1cccc(OCc2ccccc2)c1	x	x	-1	x	x
